In ChEMBL document CHEMBL3988442, “University of Dundee, Small-Polar-MMV Screening Library” (2021):
For part of these data: Potency and affinity values are given separately.

How the values were obtained:
Design in all cases: scale not given: direction of the effect not stated beside the values
[1] = target: Protein translocase subunit SecA (Escherichia coli (strain K12)) (UniProt P10408); assay: Assay to Identify E. coli SecA ATPase Inhibitors; assay type: functional; conditions: 30 µM
[2] = target: T1, Ubiquitin-activating enzyme e1, putative (Leishmania donovani (strain BPK282A1)) (UniProt E9BSI1); assay: Leishmania donovani Ubiquitin Activating Enzyme (LdE1); assay type: functional; conditions: 30 µM
T1 sequence (whole entry): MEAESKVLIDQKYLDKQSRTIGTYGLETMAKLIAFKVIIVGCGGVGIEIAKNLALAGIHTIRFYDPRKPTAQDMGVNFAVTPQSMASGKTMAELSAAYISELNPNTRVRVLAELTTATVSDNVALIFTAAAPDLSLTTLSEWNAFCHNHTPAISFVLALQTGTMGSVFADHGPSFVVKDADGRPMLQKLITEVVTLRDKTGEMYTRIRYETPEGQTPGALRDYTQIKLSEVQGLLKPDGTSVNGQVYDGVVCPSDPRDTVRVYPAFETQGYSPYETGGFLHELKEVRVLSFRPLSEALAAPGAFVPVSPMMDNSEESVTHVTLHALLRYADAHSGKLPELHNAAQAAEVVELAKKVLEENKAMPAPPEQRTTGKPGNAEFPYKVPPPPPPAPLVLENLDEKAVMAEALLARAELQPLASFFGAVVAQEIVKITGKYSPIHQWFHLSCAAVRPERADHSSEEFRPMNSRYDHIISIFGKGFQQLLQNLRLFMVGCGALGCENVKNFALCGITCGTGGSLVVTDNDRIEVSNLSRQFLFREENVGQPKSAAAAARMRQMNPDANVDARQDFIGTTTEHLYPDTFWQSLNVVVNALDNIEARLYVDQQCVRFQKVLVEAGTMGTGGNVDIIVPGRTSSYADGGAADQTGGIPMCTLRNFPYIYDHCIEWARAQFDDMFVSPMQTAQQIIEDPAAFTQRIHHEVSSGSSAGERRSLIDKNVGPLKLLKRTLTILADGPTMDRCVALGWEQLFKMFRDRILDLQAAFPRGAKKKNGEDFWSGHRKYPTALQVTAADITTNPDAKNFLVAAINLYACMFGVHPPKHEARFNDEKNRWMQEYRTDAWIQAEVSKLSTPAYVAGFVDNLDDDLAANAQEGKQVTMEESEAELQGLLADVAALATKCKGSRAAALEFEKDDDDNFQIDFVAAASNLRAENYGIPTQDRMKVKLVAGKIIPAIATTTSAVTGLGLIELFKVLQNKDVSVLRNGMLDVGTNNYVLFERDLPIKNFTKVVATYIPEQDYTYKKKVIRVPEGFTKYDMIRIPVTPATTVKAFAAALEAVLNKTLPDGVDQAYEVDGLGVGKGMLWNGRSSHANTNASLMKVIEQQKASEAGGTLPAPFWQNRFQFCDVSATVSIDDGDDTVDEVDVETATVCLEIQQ

[3] = target: Sialic acid-binding Ig-like lectin 9 (Homo sapiens) (UniProt Q9Y336); assay: Hs-Siglec9 ALPHAscreen SOP 20170721; conditions: 10 µM
Trypanosoma cruzi = assay: Trypanosoma cruzi phosphomannomutase and mannose-1-phosphate guanylyltransferase assay; assay type: functional; conditions: 10 µM
[4] = target: T2, Arginase-2, mitochondrial (Homo sapiens) (UniProt P78540); assay: in vitro enzyme assay to detect the production of urea directly proportional to the activity of Arginase II; assay type: functional; conditions: 33.3 µM; also: in the data most compounds retested in dose-response had high values
T2 sequence (whole entry): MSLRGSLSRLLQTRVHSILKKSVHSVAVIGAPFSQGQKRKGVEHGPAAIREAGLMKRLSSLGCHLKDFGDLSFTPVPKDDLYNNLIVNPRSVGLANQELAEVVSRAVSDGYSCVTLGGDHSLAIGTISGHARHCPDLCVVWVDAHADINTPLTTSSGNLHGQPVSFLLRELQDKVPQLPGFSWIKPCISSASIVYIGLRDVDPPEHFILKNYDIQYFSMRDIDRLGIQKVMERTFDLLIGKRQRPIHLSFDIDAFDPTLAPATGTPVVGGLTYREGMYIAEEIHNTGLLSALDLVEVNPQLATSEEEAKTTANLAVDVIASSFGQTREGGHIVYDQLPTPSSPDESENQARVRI

[5] = target: T3, Proteasome subunit beta (Trypanosoma cruzi) (UniProt O96673); assay: Trypanosoma cruzi proteasome chymotrypsin-like activity (TcProtChymo) assay.; also: in the data most compounds retested in dose-response had high values; assay type: functional; conditions: 9.37 µM
T3 sequence (whole entry): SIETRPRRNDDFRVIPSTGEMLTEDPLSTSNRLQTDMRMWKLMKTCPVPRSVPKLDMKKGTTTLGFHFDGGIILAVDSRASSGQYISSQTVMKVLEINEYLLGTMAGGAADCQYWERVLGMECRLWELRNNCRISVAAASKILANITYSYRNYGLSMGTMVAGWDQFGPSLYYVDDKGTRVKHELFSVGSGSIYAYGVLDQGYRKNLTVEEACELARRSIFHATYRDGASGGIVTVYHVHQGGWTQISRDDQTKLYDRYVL

Homo sapiens = organism: Homo sapiens; assay: To identify inhibition of the IFN signalling (Jak-Stat) pathway via expression of an eGFP reporter gene under the control of an IFN-stimulated response element (ISRE) containing MxA promoter.; assay type: functional; conditions: 30 µM
[6] = target: T4, Tyrosyl-tRNA synthetase, putative (Trypanosoma cruzi (strain CL Brener)) (UniProt Q4DSP6); assay: Trypanosoma cruzi tyrosyl tRNA synthetase (TcYRS) _High Tyrosine SOP; assay type: functional; conditions: 30 µM; also: in the data most compounds retested in dose-response had high values
T4 sequence (whole entry): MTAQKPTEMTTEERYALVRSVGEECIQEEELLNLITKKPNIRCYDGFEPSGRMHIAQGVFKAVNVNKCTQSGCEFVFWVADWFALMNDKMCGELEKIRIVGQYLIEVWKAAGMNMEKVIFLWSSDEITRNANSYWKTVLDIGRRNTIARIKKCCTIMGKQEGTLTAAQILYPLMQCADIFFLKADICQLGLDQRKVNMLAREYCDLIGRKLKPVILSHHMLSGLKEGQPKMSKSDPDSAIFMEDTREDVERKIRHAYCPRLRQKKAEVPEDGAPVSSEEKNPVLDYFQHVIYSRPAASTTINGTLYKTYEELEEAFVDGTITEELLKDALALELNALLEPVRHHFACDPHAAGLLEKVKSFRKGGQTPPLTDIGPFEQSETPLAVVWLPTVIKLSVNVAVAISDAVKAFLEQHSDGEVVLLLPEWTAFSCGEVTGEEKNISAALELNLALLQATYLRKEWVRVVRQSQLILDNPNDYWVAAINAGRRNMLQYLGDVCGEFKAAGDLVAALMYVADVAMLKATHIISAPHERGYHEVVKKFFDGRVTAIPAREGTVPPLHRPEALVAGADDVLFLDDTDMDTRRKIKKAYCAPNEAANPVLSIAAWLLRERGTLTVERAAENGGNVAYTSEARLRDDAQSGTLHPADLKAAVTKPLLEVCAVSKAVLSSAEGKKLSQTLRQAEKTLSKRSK

[7] = target: T4, Tyrosyl-tRNA synthetase, putative (Trypanosoma cruzi (strain CL Brener)); assay: Trypanosoma cruzi tyrosyl tRNA synthetase (TcYRS) SOP; assay type: functional; conditions: 30 µM
[8] = target: Chromo domain-containing protein 1 (Saccharomyces cerevisiae (strain ATCC 204508 / S288c) (Baker's yeast)) (UniProt P32657); assay: ScCHD-1 Enzyme Inhibition Assay; assay type: functional; conditions: 30 µM; also: in the data most compounds retested in dose-response had high values
Sequence of Chromo domain-containing protein 1 (Saccharomyces cerevisiae (strain ATCC 204508 / S288c) (Baker's yeast)) (P32657 whole entry, the tested form may be a part): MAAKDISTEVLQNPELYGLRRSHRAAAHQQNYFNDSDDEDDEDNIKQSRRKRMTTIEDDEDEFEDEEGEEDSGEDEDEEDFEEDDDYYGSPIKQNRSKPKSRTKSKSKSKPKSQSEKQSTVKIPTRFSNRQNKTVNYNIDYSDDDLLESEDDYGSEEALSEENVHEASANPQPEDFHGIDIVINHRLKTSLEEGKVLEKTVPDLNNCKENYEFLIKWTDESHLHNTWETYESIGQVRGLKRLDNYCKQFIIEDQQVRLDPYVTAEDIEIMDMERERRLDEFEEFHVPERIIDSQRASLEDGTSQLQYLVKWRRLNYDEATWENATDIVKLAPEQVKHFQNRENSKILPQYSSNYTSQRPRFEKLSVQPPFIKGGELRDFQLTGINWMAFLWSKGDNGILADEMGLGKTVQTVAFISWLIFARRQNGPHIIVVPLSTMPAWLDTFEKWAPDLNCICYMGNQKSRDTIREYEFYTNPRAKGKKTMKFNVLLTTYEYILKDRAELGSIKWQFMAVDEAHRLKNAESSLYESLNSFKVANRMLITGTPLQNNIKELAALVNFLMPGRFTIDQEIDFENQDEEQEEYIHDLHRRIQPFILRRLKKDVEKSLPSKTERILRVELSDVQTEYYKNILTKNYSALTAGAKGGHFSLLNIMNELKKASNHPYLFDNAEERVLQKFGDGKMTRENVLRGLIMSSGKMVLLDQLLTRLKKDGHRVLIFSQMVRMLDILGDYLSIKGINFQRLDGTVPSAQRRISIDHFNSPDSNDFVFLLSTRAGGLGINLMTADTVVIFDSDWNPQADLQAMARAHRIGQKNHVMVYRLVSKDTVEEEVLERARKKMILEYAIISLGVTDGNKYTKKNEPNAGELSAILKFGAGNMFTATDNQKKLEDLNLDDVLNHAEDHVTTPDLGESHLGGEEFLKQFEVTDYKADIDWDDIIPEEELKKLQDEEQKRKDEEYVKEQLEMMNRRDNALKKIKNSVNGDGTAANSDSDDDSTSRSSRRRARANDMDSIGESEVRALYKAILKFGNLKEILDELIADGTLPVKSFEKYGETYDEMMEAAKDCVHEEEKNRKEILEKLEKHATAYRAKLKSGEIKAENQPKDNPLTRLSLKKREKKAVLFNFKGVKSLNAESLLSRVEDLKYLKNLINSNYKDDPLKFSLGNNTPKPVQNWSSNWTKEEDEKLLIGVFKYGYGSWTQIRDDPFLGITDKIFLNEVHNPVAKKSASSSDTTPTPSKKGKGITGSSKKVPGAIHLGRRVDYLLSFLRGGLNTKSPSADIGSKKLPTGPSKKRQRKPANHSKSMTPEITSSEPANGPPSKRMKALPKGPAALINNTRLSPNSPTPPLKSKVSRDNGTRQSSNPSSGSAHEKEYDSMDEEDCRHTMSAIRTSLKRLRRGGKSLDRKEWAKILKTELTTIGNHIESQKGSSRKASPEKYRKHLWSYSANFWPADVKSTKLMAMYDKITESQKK

Sequence of Protein translocase subunit SecA (Escherichia coli (strain K12)) (P10408 whole entry): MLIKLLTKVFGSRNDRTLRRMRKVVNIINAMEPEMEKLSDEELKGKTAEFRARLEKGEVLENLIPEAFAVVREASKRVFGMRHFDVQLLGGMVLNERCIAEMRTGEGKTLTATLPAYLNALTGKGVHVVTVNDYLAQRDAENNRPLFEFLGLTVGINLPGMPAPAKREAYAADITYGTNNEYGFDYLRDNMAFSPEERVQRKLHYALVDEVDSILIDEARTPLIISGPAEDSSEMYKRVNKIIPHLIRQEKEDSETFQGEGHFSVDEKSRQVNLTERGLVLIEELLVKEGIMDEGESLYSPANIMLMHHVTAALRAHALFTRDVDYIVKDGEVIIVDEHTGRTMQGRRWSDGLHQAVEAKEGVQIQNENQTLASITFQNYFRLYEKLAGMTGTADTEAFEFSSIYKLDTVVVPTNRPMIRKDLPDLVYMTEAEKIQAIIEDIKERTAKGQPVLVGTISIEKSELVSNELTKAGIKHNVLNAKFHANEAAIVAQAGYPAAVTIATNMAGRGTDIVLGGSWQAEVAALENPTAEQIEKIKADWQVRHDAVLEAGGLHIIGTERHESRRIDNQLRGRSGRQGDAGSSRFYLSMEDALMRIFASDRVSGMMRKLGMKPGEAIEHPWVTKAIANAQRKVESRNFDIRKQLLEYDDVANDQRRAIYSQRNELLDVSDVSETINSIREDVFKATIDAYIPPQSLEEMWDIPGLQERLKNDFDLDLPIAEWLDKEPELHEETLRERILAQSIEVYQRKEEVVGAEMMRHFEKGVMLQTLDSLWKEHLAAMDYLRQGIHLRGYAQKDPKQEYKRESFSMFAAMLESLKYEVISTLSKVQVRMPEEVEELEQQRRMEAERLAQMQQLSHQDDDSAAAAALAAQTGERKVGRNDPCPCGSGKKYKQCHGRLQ
Sequence of Sialic acid-binding Ig-like lectin 9 (Homo sapiens) (Q9Y336 whole entry): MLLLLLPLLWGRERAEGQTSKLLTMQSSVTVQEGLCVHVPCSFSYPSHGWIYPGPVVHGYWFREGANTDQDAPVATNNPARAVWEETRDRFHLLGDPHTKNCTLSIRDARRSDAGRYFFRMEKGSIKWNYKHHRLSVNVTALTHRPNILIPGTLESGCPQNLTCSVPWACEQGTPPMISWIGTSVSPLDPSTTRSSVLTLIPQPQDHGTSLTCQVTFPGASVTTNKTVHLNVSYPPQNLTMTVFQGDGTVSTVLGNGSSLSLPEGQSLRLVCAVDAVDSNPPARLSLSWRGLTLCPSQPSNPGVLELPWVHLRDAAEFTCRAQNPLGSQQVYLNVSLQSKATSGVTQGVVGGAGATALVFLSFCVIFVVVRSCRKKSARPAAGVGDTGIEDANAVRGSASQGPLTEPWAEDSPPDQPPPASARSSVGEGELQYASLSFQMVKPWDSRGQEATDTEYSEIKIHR

Row | SMILES | Percent Effect [1] [%] | Percent Effect [2] [%] | Percent Effect [3] [%] | Percent Effect (Trypanosoma cruzi) [%] | Percent Effect [4] [%] | Percent Effect [5] [%] | Percent Effect (Homo sapiens) [%] | Percent Effect [6] [%] | Percent Effect [7] [%] | Percent Effect [8] [%]
1 | Cc1cccc(CN2CCC3(CCN(Cc4ccccn4)C3)C2=O)c1 (stereo not given) | -10.9 | 6.49 | 0.239 | -2.81 | 3.65 | 6.95 | 19 | -0.966 | 0 | -12.5
2 | CCCn1[nH]cc/c1=N\C(=O)CN1CCOC(Cn2cc(C)cn2)C1 (stereo not given) | -8.16 | 5.33 | 3.2 | 3.61 | 0.444 | 5.85 | -3.75 | 2.63 | 7.69 | -5.89
3 | Cc1cc(CN2CCCC2c2noc(C)n2)no1 (stereo not given) | 3.19 | 2.67 | 5.36 | -2.41 | 3.99 | 6.7 | 2.71 | 0.526 | -2.56 | -6.2
